Experimental data published in PubChem BioAssay AID1224860 (National Center for Advancing Translational Sciences (NCATS), 2016).
Results filed as inconclusive are left out. The source made the active and inactive calls. The call rests on the fitted dose curve; in most records, active means well fitted cell-killing curve with a large enough effect; inconclusive means small, poorly fitted or top-dose-only effect; inactive means flat fitted curve, though single readings scatter.

Assay: Compound cytotoxicity measured by an ATP content assay as a counter-screen for lead compounds in human iPSC derived neural progenitor cells (hNPCs)
Conditions: human iPSC-derived NPC viability, ATP luminescence; series mostly up to 46.1 µM; activity, negative = cytotoxicity: at the top concentration
Method: National Center for Advancing Translational Sciences [NCATS] Johns Hopkins University School of Medicine Florida State University Assay Overview: Many compounds can cause cytotoxicity at high compound concentrations. […] The compound cytotoxicity may also cause side effects or toxicity in human. Thus, the compound cytotoxicity needs to be measured in each cell type and each compound incubation time - same as these in the compound screening assay. The compound cytotoxicity can be measured by cell viability assays such as the ATP content assay. We use an ATP content assay kit for cell viability measurement. It measures ATP content (level) in human iPSC derived neural progenitor cells (hNPCs) using a luminescence readout that is proportional to viable cell numbers. Decrease in the luminescence signal after the compound treatment indicates reduced cell viability and cell death caused by compound treatment.
Assay Protocol Summary: The medium for hNPCs consists of DMEM/F12, N2 supplement (ThermoFisher, Cat.# 17502048), NEAA (ThermoFisher, Cat. # 11140050), 2 ug/ml heparin, 2 uM cyclopamine, and B27 (ThermoFisher, Cat. # 17504044). The ATP content assay kit (PerkinElmer, Cat.# 6016731) was used to determine cell viability. The reagent was reconstituted and prepared as described by the manufacturer. Cells were seeded in 384- or 1536-well assay plates and cultured at 37 C with 5% CO2 for 16 to 20 hours. The typical cell seeding density in the 1536-well plate assay is 350 cells/well in 3 ul medium for hNPCs in the tissue cultured treated/PDL coated plates. Compounds were added to cells and incubated for a specific time such as 6, 24, or 72 hours before addition of the reagent mixture of the ATP content assay kit at 1:1 ratio. After incubation at room temperature for 10 minutes, the luminescence intensity in assay plates was measured using a ViewLux plate reader (PerkinElmer). […] The percentage inhibitions of the decreased cell viability by small molecules were then calculated that indicate compound cytotoxicity.

SMILES	activity, negative = cytotoxicity	Potency
O=c1oc2cc(O)ccc2s1	-10.4% (inactive)	–
OCc1ccc(-c2ccc(-c3ccc(CO)s3)o2)s1	–	10.9 µM (active)
Cc1cc(O)c2ccccc2c1O	–	4.89 µM (active)
CC(=O)Oc1cccc2c1C(=O)c1c(OC(C)=O)cc(C(=O)O)cc1C2=O	-0.702% (inactive)	–
CC(C)(C)COc1ccc(-n2cc(C(=O)O)cn2)cc1C#N	-9.53% [at 88.3 µM] (inactive)	–
CC(=Cc1ccccc1)C=C1SC(=S)N(CC(=O)O)C1=O	-12.6% (inactive)	–
O=C(O)Cc1ccc(-c2ccccc2)cc1	0.151% (inactive)	–
COc1cccc(-c2cc(=O)c3ccccc3o2)c1N	–	15.5 µM (active)
O=S(=O)(O)c1ccc2nc(-c3ccccc3)[nH]c2c1	-7.27% (inactive)	–
Cc1ccc(C(=O)c2ccc(CC(=O)O)n2C)cc1	-10.8% (inactive)	–
O=C1C[C@@H](c2ccc(O)cc2)Oc2cc(O)cc(O)c21	-6.55% (inactive)	–
CN(C)c1cc(NC(=O)CNC(C)(C)C)c(O)c2c1C[C@@H]1C[C@H]3[C@H](N(C)C)C(=O)C(C(N)=O)=C(O)[C@@]3(O)C(=O)C1=C2O	-7.78% (inactive)	–
c1ccc(CCNc2nc(-c3ccccc3)cs2)cc1	-5.35% (inactive)	–
Cc1nc(N)sc1-c1ccnc(Nc2ccc(N3CCOCC3)cc2)n1	-15% (inactive)	–
CC1=C(CO)C(=O)O[C@@H]([C@@H](C)[C@H]2CC[C@H]3[C@@H]4C[C@H]5O[C@]56[C@@H](O)C=CC(=O)[C@]6(C)[C@@H]4CC[C@]23C)C1	4.61% (inactive)	–
COCCn1c2c([n+](Cc3cnccn3)c1C)C(=O)c1ccccc1C2=O	–	0.69 µM (active)
O=C1c2ccccc2-[n+]2ccc3c([nH]c4ccccc43)c21	–	2.18 µM (active)
CC(C(=O)O)c1ccc(-c2ccccc2)c(F)c1 (stereo not given)	2.15% (inactive)	–
COc1ccc(CC2=NN3C([C@@H](CCc4ccccc4)[C@@H](C)O)=NC(C)C3C(=O)N2)cc1OC (stereo not given in full)	1.03% (inactive)	–
CCCCCCCC/C=C/C(=O)O	-7.84% (inactive)	–

SMILES	activity, negative = cytotoxicity	Potency
CC=CC[C@@H](C)C(=O)[C@H]1C(=O)N[C@@H](C(C)C)C(=O)N(C)CC(=O)N(C)[C@@H](CC(C)C)C(=O)N[C@@H](C(C)C)C(=O)N(C)[C@@H](CC(C)C)C(=O)N[C@@H](C)C(=O)N[C@H](C)C(=O)N(C)[C@@H](CC(C)C)C(=O)N(C)[C@@H](CC(C)C)C(=O)N(C)[C@@H](C(C)C)C(=O)N1C	-13.2% (inactive)	–
CC[C@]1(O)C[C@H]2CN(CCc3c([nH]c4ccccc34)[C@@](C(=O)OC)(c3cc4c(cc3OC)N(C=O)[C@H]3[C@@](O)(C(=O)OC)[C@H](OC(C)=O)[C@]5(CC)C=CCN6CC[C@]43[C@@H]65)C2)C1	0.247% (inactive)	–
C[C@@H]1CCN(C(=O)CC#N)C[C@H]1N(C)c1ncnc2[nH]ccc12	-3.45% (inactive)	–
O=C(O)c1ccccc1NCCc1ccccc1	7.25% (inactive)	–
Nc1nc2ccc([N+](=O)[O-])cc2s1	1.04% [at 88.3 µM] (inactive)	–
O=S(=O)(O)CCSSCCS(=O)(=O)O	-10.7% (inactive)	–
CC(=O)OC(C)OC(=O)C(C)c1ccc(-c2ccccc2)c(F)c1 (stereo not given)	-2.32% (inactive)	–
CCOC1OC(=O)C[C@H]1NC(=O)[C@@H]1CCCN1C(=O)[C@@H](NC(=O)c1ccc(N)c(Cl)c1)C(C)(C)C (stereo not given in full)	2.99% (inactive)	–
O[C@@H](COc1cccc2ncccc12)CN1CCN(C2c3ccccc3[C@@H]3[C@H](c4ccccc42)C3(F)F)CC1 (stereo not given in full)	-12.7% (inactive)	–
CCCCCCCCCCCC(=O)[O][Sn]([CH2]CCC)([CH2]CCC)[O]C(=O)CCCCCCCCCCC	-2.8% (inactive)	–
[O-][n+]1ccccc1SSc1cccc[n+]1[O-]	–	0.112 µM (active)
Nc1ccc2c(c1)CN1C(=O)c3ccccc3C1=N2	–	6.73 µM (active)
N#CC1(c2ccc(NC(=O)c3cccnc3NCc3ccncc3)cc2)CCCC1	-21.9% (inactive)	–
N[C@H](CSC(c1ccccc1)(c1ccccc1)c1ccccc1)C(=O)O	-15.9% (inactive)	–
O=C(O)c1cc([N+](=O)[O-])ccc1NCCCc1ccccc1	-8.18% (inactive)	–
Cc1c(C(=O)O)c(O)cc2c1C(=O)c1c(O)c([C@@H]3O[C@H](CO)[C@@H](O)[C@H](O)[C@H]3O)c(O)c(O)c1C2=O	-12% (inactive)	–
Cc1ccc(O)c(N=Nc2ccccc2)n1	–	4.35 µM (active)
O=C(/C=C/c1ccccc1)NCCO	3.85% (inactive)	–
O=C(Nc1ccc(C(=O)O)c(O)c1)c1ccccc1	-7.98% (inactive)	–
CCC(C)SSc1ncc[nH]1 (stereo not given)	–	19.5 µM (active)
